# Screens from PubChem BioAssay.
# This is a sample that favours compounds with a hit; in the whole collection about 18% have one here.
# RORg inh = qHTS for inhibitors of ROR gamma transcriptional activity; Nuclear receptor ROR-gamma (Mus musculus), P51450; Drosophila S2 Gal4-RORgamma UAS-luciferase reporter, 20 h; Potency, µM (titrated, usually from 53.6 µM), inactives show at the highest dose activity change, negative = inhibition, hits mostly inhibitors; 310,000 compounds, 5.4% hits; AID 2551, 2010; further: potency means the concentration at half of the fitted maximal effect; nearly all actives have a fitted effect of over 60% in size
# Target sequence (P51450 whole entry, looked up, the tested form may be a part): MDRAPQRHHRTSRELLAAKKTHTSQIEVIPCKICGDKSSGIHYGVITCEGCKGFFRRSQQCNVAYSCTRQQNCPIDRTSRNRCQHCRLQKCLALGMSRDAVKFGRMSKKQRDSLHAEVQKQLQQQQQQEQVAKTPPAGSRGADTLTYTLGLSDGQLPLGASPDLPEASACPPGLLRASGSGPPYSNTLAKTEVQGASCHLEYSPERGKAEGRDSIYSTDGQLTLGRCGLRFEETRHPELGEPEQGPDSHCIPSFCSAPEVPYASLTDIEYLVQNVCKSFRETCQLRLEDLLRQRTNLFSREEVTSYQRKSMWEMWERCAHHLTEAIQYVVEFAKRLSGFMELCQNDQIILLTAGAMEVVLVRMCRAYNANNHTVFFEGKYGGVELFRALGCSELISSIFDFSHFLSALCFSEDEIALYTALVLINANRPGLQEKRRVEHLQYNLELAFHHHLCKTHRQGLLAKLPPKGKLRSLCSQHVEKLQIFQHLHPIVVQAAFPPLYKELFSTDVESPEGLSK
#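 Schneider cells (Drosophila), stable Gal4 DBD–ROR gamma + UAS-luc; 1 hr cmpd preincubation; Cu2+ induction 700 uM final; 20 hr ambient; luminescence.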
# VP16 counter = VP16 counterscreen qHTS for inhibitors of ROR gamma transcriptional activity | Drosophila S2 Gal4-VP16 UAS-luciferase, luminescence, 20 h | Potency, µM (highest dose often 53.6 µM), for inactives: top-dose activity, negative = inhibition, usual class: inhibitors | 310,000 compounds, 3.5% hits;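 further: Gal4-VP16 expression switched on by copper sulfate through the metallothionein promoter; potency means the concentration at half of the fitted maximal effect; nearly all actives have a fitted effect of over 50% in size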
# TDP1 cell noCPT = qHTS for Inhibitors of human tyrosyl-DNA phosphodiesterase 1 (TDP1): qHTS in cells in absence of CPT; DT40 Tdp1-/- hTDP1 cells, no CPT, ATP luminescence, 48 h; Potency, µM (top dose mostly 46.2 µM), inactives show top-dose activity change, negative = growth inhibition, actives largely listed as inhibitors; 420,000 compounds, 15% hits; AID 686978, 2013; further: potency means the concentration at half of the fitted maximal effect; nearly all actives have a fitted effect of over 55% in size
#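 Growth of hTDP1-complemented DT40 Tdp1-knockout cells is measured by ATP luminescence after at least 48 hr compound exposure at 37 °C, with DMSO substituting for the 20 nM CPT used in the parallel screen.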
# LDHA block = qHTS assay for inhibitors of human lactate dehydrogenase; purified LDHA, NADH/diaphorase-resazurin fluorescence; active compounds read low; activity change, % (values are at about 110 or 230 µM); 480,000 compounds, 0.15% hits; in the data active means activity change below about -30%; inconclusive means mostly about -25% to -30%;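 further: plate controls were DMSO wells for no effect and wells without enzyme for full effect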
#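 Human LDH5 (2 nM) was incubated with 0.06 mM NADH and 0.2 mM pyruvate for 5 min at room temperature in Tris pH 7.4. Remaining NADH was coupled through diaphorase/resazurin, and resorufin fluorescence was read at 0 and 20 min.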
# IL1B secr inh = qHTS for Inhibitors of Inflammasome Signaling: IL-1-beta AlphaLISA Primary Screen | 360,000 compounds, 4.7% hits | THP-1 LPS/ATP IL-1B secretion, AlphaLISA, 16 h; active compounds read low | activity change, % at 57.5 µM; in the data active means activity change below about -50%; inconclusive means mostly about -30% to -49%
#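 Secreted IL-1B measured by AlphaLISA bead assay after 16 h compound exposure of THP-1 cells; compounds (final up to 57.5 uM) added 1 h before LPS (250 ng/mL) and ATP (1.25 mM) stimulation; lower signal means less secretion.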
# DT40 TDP1 CPT = qHTS for Inhibitors of human tyrosyl-DNA phosphodiesterase 1 (TDP1): qHTS in cells in presence of CPT; Potency, µM (top dose mostly 46.2 µM), without a hit: at the highest dose activity change, negative = growth inhibition, hits mostly inhibitors; chicken DT40 Tdp1-/-;hTDP1 cells + 20 nM CPT, ATP luminescence, 48 h; 420,000 compounds, 12% hits; further: potency means the concentration at half of the fitted maximal effect; nearly all actives have a fitted effect of over 55% in size
#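 Chicken DT40 Tdp1-/- cells stably complemented with human TDP1 were seeded at 400 cells/well in medium containing 20 nM camptothecin, exposed to pin-transferred compounds, and grown at 37 °C for at least 48 hr. Viability was read as ATP luminescence.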
# An asterisk follows results filed as active; u = inconclusive; x = no result shown; ! = a repeat was not active; [ ] = dose if it differs, or a comment. Unless noted, the call rests on the fitted dose curve; in most records, active means well fitted curve in the direction sought with a large enough effect; inconclusive means small, poorly fitted or top-dose-only effect, or another doubt; inactive means no such curve, though single readings can be large; an effect the other way counts as inactive or inconclusive. Unless noted, on the % scale 0 is the no-effect control and ±100 the full control effect.
SMILES,RORg inh,VP16 counter,TDP1 cell noCPT,LDHA block,IL1B secr inh,DT40 TDP1 CPT
Cc1ccc(S(=O)(=O)N(C)Cc2nc(-c3ccc(Br)cc3)no2)cc1,u,-8.1%,18.4µM*,-7.8,43.5,u
C/C(=N\NC(=O)C12CCC(C)(C(=O)O1)C2(C)C)c1ccccc1O (stereo not drawn),0.708µM*,1.26µM*,13µM*,-1.9,223.0,16.4µM*
C/C(=N\NC(=O)c1ccccc1OCCOc1ccccc1)c1ccccc1F,x,x,16.4µM*,0.0,-65.0*,u
CN(C)/C=C1\C(=O)ON=C1c1ccccc1,-6.9%,-11.4%,-8.9%,-12.9,0.0,16.0%
CC(C)(C)OC(=O)NCCC(=O)N/N=C/c1ccc2ncccc2c1,-0.5%,-3.8%,u,-0.9,6.3,2.3%
CCc1cccc(CC)c1NC(=O)CCn1cnc2c1c(=O)n(C)c(=O)n2C,x,x,x,-5.6,x,x
O=C(NCCc1cccs1)c1ccc(Cn2c(SCc3ccc(F)cc3)nc3cccnc32)cc1,x,x,20.6µM*,-8.2,x,u
Cc1cccc(-c2nc(C#N)c(NCc3ccccc3)o2)c1,x,x,x,1.4,x,x
Cc1ccc(N2C(=O)N(CC(=O)Nc3cccc(Cl)c3)C(=O)C2C)cc1 (stereo not drawn),x,x,u,0.3,-60.6*,u
CC1=N/C(=C\c2ccc([N+](=O)[O-])cc2)C(=O)N1c1cc(Cl)ccc1C,24.3%,-14.1%,9.2µM*,-14.8,-17.9,10.3µM*
CN(C)c1ncc(C2=C(Cl)C(=O)C(N3CCCC3)=C(Cl)C2=O)s1,x,x,1.16µM*,52.5,-103.8*,0.92µM*
CN(C)C(=O)/C(=C\c1cccc(Oc2ccccc2)c1)NC(=O)c1ccccc1,14.5%,-7.9%,u,-3.6,-9.1,16.4µM*
Cc1ccc(/C=C/C2=NN(C)C(=O)CC2)cc1,u,-21.0%,u,-2.1,-18.0,-1.9%
CN(C)C(CNC(=O)/C=C/c1ccccc1)c1ccsc1 (stereo not drawn),x,x,x,3.7,x,x
CCc1ccccc1NC(=O)C1CC1,x,x,x,-15.8,x,x
Cc1ccc(S(=O)(=O)Nc2c(NCC3CCCCC3)c3ccccc3oc2=O)cc1,x,x,x,8.5,x,x
CCC(CC)=NNC(=O)c1ccccc1OCc1ccc(F)cc1,-11.3%,0.6%,-3.0%,-4.8,36.4,2.6%
O=C(Cc1scnc1-c1cccs1)NCCc1ccccc1,x,x,x,-2.0,x,x
COc1cc(C(=O)NCCCNc2nc3cc(C)c(C)cc3cc2C#N)cc(OC)c1OC,19.4%,-22.1%,23.1µM*,-4.9,-18.7,u
Cc1onc(-c2c(F)cccc2Cl)c1C(=O)N(Cc1ccccc1)C(C)C,3.8%,3.4%,9.2µM*,-3.4,12.4,u
Oc1ccc(NC(=S)N=Nc2c(O)[nH]c3ccc(Br)cc23)cc1,10µM*,u,23.1µM*,1.9,-63.6*,-77.8%
CCCCN(C)CC(O)Cn1cc(/C=C/C(=O)c2cccs2)c2ccccc21 (stereo not drawn),u,u,u,1.8,-56.2*,18.4µM*
C[C@H]1CCC(=O)N([C@H](COc2ccccc2)Cc2ccccc2)CC1,-8.8%,-11.4%,16.4µM*,1.1,-4.1,18.4µM*
O=C(/C=C/c1cccc([N+](=O)[O-])c1)c1ccccc1,8.1%,7.0%,x,x,x,x
Cc1ccc(NC(=O)C(=O)NCC(c2cccnc2)N2CCc3ccccc32)cc1Cl (stereo not drawn),x,x,13µM*,-0.2,x,18.4µM*
SMILES,RORg inh,VP16 counter,TDP1 cell noCPT,LDHA block,IL1B secr inh,DT40 TDP1 CPT
CC1=NN(c2cccc(C(=O)O)c2)C(=O)/C1=C\C=C\c1ccco1,3.55µM*,u,u,2.2,-95.8*,u
Cc1ccc(-c2ccc(CN3C(C)C(=O)N(Cc4cn(Cc5ccco5)nn4)CCS3(=O)=O)cc2)c(C)c1 (stereo not drawn),x,x,u,-7.2,-60.8*,u
CO[C@H]1O[C@@H]2O[C@@]3(C)CC[C@H]4[C@H](C)CC[C@@H]([C@H]1C)[C@@]24OO3,x,x,1.5µM*,x,x,2.66µM*
O=C(Nc1ccc2c(c1)CCC2)c1cccc2ccccc12,x,x,x,-1.8,x,x
COCc1nnc(NC(=O)CCCOc2ccccc2)s1,-40.8%,-3.9%,-0.7%,-2.1,-5.2,0.5%
Cc1ccc(-n2c(SCC(=O)N/N=C/c3ccc(C)s3)nnc2-c2ccccc2)cc1,u,-96.6%,u,-3.8,-57.1*,u
Cc1cccc(OC(C)C(=O)NOCc2ccccc2)c1C (stereo not drawn),x,x,x,-3.9,x,x
CCOc1cc2cc(C(=O)c3cc(C)ccc3O)cnc2cc1OC,x,x,x,45.1,x,x
Cc1ccsc1/C=N\NC(=O)Cn1nnc2ccccc21,14.1µM*,u,18.4µM*,-6.4,11.6,u
Cc1ccc(-c2cc(C(=O)OC(C)C(N)=O)c3ccccc3n2)c(C)c1 (stereo not drawn),x,x,x,1.6,x,x
Cc1[nH]c2ccc(C(=O)OCC(=O)N3CCCC3=O)cc2c1C,x,x,x,-2.9,x,x
O=C(O)c1ccccc1SCc1nc2ccccn2c1Br,1.4%,15.7%,-2.0%,-11.8,4.8,4.4%
O=C(NNC(=O)c1cc(-c2ccccc2)nn1-c1ccccc1)c1ccccc1,u,u,u,-6.0,-97.2*,-11.1%
COc1cccc(OCCn2c(CN3CCCCC3)nc3ccccc32)c1,x,x,x,8.5,x,x
CC(=O)c1cccc(-c2ccnc3c2CC(C(=O)Nc2ccc(F)c(Cl)c2)O3)c1 (stereo not drawn),x,x,20.6µM*,0.0,-25.0,18.4µM*
Cc1ccc(S(=O)(=O)Nc2cccc3ncccc23)cc1,28.3%,-10.3%,-24.1%,-0.7,32.0,u
